Results published in PMC11006913.
Residue numbers refer to the chain shown, from its start.

Tests used:
Test in all cases: PBM; 200 nM protein, PBS
Conditions in all cases: dsDNA, one strand shown
SIX6 [1] = molecular target: T1, SIX6 (Homo sapiens, UniProt O95475 114-200, L167I)
T1 sequence: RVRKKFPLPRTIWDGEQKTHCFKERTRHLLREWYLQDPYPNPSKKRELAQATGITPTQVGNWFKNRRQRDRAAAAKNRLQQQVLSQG

SIX6 [2] = molecular target: T2, SIX6 (Homo sapiens, UniProt O95475 114-200, L143V)
T2 sequence: T1 sequence with L30V, I54L

SIX6 [3] = molecular target: T3, SIX6 (Homo sapiens, UniProt O95475 114-200, H141N)
T3 sequence: T1 sequence with H28N, I54L

SIX6 [4] = molecular target: T4, SIX6 (Homo sapiens, UniProt O95475 114-200, T165P)
T4 sequence: T1 sequence with T52P, I54L

SIX6 [5] = molecular target: T5, SIX6 (Homo sapiens, UniProt O95475 114-200, L167M)
T5 sequence: T1 sequence with I54M

SIX6 [6] = molecular target: T6, SIX6 (Homo sapiens, UniProt O95475 114-200, L143M)
T6 sequence: T1 sequence with L30M, I54L

SIX6 [7] = molecular target: T7, SIX6 (Homo sapiens, UniProt O95475 114-200, L143I)
T7 sequence: T1 sequence with L30I, I54L

SIX6 [8] = molecular target: T8, SIX6 (Homo sapiens, UniProt O95475 114-200, T165G)
T8 sequence: T1 sequence with T52G, I54L

SIX6 [9] = molecular target: T9, SIX6 (Homo sapiens, UniProt O95475 114-200, T139Q)
T9 sequence: T1 sequence with T26Q, I54L

SIX6 [10] = molecular target: T10, SIX6 (Homo sapiens, UniProt O95475 114-200, T165A)
T10 sequence: T1 sequence with T52A, I54L

SIX6 [11] = molecular target: T11, SIX6 (Homo sapiens, UniProt O95475 114-200, L167V)
T11 sequence: T1 sequence with I54V

SIX6 [12] = molecular target: T12, SIX6 (Homo sapiens, UniProt O95475 114-200)
T12 sequence: T1 sequence with I54L

SIX6 [13] = molecular target: T13, SIX6 (Homo sapiens, UniProt O95475 114-200, T165I)
T13 sequence: T1 sequence with T52I, I54L

ALX3 [14] = molecular target: ALX3 (Homo sapiens, UniProt O95076 139-225, N203Q)
ALX3 (Homo sapiens, UniProt O95076 139-225, N203Q), sequence (O95076 139-225 N203Q): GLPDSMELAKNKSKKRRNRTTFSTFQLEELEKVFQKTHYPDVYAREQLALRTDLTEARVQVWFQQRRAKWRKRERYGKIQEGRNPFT

ALX3 [15] = molecular target: ALX3 (Homo sapiens, UniProt O95076 139-225, N203S)
ALX3 (Homo sapiens, UniProt O95076 139-225, N203S), sequence (O95076 139-225 N203S): as the sequence (O95076 139-225 N203Q) above, with Q65S counted along it

HOXB6 = HOXB6 (Homo sapiens, UniProt P17509 132-218, K202E)
HOXB6, sequence (P17509 132-218 K202E): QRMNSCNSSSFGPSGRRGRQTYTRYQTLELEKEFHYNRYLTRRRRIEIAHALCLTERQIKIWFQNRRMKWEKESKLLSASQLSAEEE

HOXB9 [16] = molecular target: HOXB9 (Homo sapiens, UniProt P17482 171-250)
HOXB9 (Homo sapiens, UniProt P17482 171-250), sequence (P17482 171-250): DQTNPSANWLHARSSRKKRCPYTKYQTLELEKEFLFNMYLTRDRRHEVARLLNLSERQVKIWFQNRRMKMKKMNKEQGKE

HOXB9 [17] = molecular target: HOXB9 (Homo sapiens, UniProt P17482 171-250, R186Q)
HOXB9 (Homo sapiens, UniProt P17482 171-250, R186Q), sequence (P17482 171-250 R186Q): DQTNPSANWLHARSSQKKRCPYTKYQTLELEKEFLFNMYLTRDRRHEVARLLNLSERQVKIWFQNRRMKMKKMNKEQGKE

Sequence	binding signal (SIX6 [1])	binding signal (SIX6 [2])	binding signal (SIX6 [3])	binding signal (SIX6 [4])	binding signal (SIX6 [5])	binding signal (SIX6 [6])	binding signal (SIX6 [7])	binding signal (SIX6 [8])	binding signal (SIX6 [9])	binding signal (SIX6 [10])	binding signal (SIX6 [11])	binding signal (SIX6 [12])	binding signal (SIX6 [13])	binding signal (ALX3 [14])	binding signal (ALX3 [15])	binding signal (HOXB6)	binding signal (HOXB9 [16])	binding signal (HOXB9 [17])
AGATATAC	11 upbm affinity estimate (log intensity, higher = more binding, comparable within an allelic series)	10.4 upbm affinity estimate (log intensity, higher = more binding, comparable within an allelic series)	10.8 upbm affinity estimate (log intensity, higher = more binding, comparable within an allelic series)	9.92 upbm affinity estimate (log intensity, higher = more binding, comparable within an allelic series)	10.9 upbm affinity estimate (log intensity, higher = more binding, comparable within an allelic series)	10.9 upbm affinity estimate (log intensity, higher = more binding, comparable within an allelic series)	10.4 upbm affinity estimate (log intensity, higher = more binding, comparable within an allelic series)	11 upbm affinity estimate (log intensity, higher = more binding, comparable within an allelic series)	10.9 upbm affinity estimate (log intensity, higher = more binding, comparable within an allelic series)	10.8 upbm affinity estimate (log intensity, higher = more binding, comparable within an allelic series)	10.7 upbm affinity estimate (log intensity, higher = more binding, comparable within an allelic series)	10.9 upbm affinity estimate (log intensity, higher = more binding, comparable within an allelic series)	10.8 upbm affinity estimate (log intensity, higher = more binding, comparable within an allelic series)					
CGCTGCGC	8.99 upbm affinity estimate (log intensity, higher = more binding, comparable within an allelic series)	8.85 upbm affinity estimate (log intensity, higher = more binding, comparable within an allelic series)	8.98 upbm affinity estimate (log intensity, higher = more binding, comparable within an allelic series)	8.98 upbm affinity estimate (log intensity, higher = more binding, comparable within an allelic series)	8.92 upbm affinity estimate (log intensity, higher = more binding, comparable within an allelic series)	8.96 upbm affinity estimate (log intensity, higher = more binding, comparable within an allelic series)	8.93 upbm affinity estimate (log intensity, higher = more binding, comparable within an allelic series)	9 upbm affinity estimate (log intensity, higher = more binding, comparable within an allelic series)	9.06 upbm affinity estimate (log intensity, higher = more binding, comparable within an allelic series)	8.88 upbm affinity estimate (log intensity, higher = more binding, comparable within an allelic series)	9.02 upbm affinity estimate (log intensity, higher = more binding, comparable within an allelic series)	8.93 upbm affinity estimate (log intensity, higher = more binding, comparable within an allelic series)	8.95 upbm affinity estimate (log intensity, higher = more binding, comparable within an allelic series)	7.75 upbm affinity estimate (log intensity, higher = more binding, comparable within an allelic series)	7.74 upbm affinity estimate (log intensity, higher = more binding, comparable within an allelic series)			
AGCGCCCG	9.03 upbm affinity estimate (log intensity, higher = more binding, comparable within an allelic series)	8.99 upbm affinity estimate (log intensity, higher = more binding, comparable within an allelic series)	9.03 upbm affinity estimate (log intensity, higher = more binding, comparable within an allelic series)	9.05 upbm affinity estimate (log intensity, higher = more binding, comparable within an allelic series)	9.04 upbm affinity estimate (log intensity, higher = more binding, comparable within an allelic series)	9.02 upbm affinity estimate (log intensity, higher = more binding, comparable within an allelic series)	8.98 upbm affinity estimate (log intensity, higher = more binding, comparable within an allelic series)	8.98 upbm affinity estimate (log intensity, higher = more binding, comparable within an allelic series)	8.94 upbm affinity estimate (log intensity, higher = more binding, comparable within an allelic series)	8.98 upbm affinity estimate (log intensity, higher = more binding, comparable within an allelic series)	8.97 upbm affinity estimate (log intensity, higher = more binding, comparable within an allelic series)	8.99 upbm affinity estimate (log intensity, higher = more binding, comparable within an allelic series)	9 upbm affinity estimate (log intensity, higher = more binding, comparable within an allelic series)			8.99 upbm affinity estimate (log intensity, higher = more binding, comparable within an allelic series)		
AGTGATAT	11.3 upbm affinity estimate (log intensity, higher = more binding, comparable within an allelic series)	10.3 upbm affinity estimate (log intensity, higher = more binding, comparable within an allelic series)	11.3 upbm affinity estimate (log intensity, higher = more binding, comparable within an allelic series)	9.9 upbm affinity estimate (log intensity, higher = more binding, comparable within an allelic series)	10.8 upbm affinity estimate (log intensity, higher = more binding, comparable within an allelic series)	11 upbm affinity estimate (log intensity, higher = more binding, comparable within an allelic series)	10.3 upbm affinity estimate (log intensity, higher = more binding, comparable within an allelic series)	11.2 upbm affinity estimate (log intensity, higher = more binding, comparable within an allelic series)	11.1 upbm affinity estimate (log intensity, higher = more binding, comparable within an allelic series)	11.2 upbm affinity estimate (log intensity, higher = more binding, comparable within an allelic series)	11 upbm affinity estimate (log intensity, higher = more binding, comparable within an allelic series)	11 upbm affinity estimate (log intensity, higher = more binding, comparable within an allelic series)	11.1 upbm affinity estimate (log intensity, higher = more binding, comparable within an allelic series)				9.87 upbm affinity estimate (log intensity, higher = more binding, comparable within an allelic series)	9.76 upbm affinity estimate (log intensity, higher = more binding, comparable within an allelic series)
